Source: PubChem (National Center for Advancing Translational Sciences (NCATS))
Rows were chosen to be rich in hits. Some 7.3% of all compounds tested hit in one or more screens of this group.
AmpC no deterg = blocks E. coli AmpC beta-lactamase in detergent-free assay; AmpC nitrocefin hydrolysis, absorbance 480 nm, 0.0001% Triton; Potency, µM (doses to about 57.1 µM), most hits filed as inhibitors; 330,000 tested, 0.52% active; AID 485341; also: nearly all actives have a fitted effect of over 20% in size
Target sequence (P00811 whole entry, looked up): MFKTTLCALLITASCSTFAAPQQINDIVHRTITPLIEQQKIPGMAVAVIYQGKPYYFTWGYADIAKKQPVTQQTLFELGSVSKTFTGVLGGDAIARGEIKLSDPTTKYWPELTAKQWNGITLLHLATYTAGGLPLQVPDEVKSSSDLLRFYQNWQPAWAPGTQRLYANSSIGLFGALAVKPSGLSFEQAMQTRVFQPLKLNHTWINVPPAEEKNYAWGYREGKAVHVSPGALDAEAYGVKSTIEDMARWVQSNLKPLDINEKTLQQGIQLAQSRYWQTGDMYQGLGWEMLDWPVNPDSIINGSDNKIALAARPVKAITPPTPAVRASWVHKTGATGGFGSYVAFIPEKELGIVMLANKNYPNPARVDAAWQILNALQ
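20 mM phosphate pH 7.0 + 0.01% (detergent screen) or 0.0001% Triton X-100; 5.3 nM AmpC reagent; cpd preinc 15 min RT; nitrocefin (800 uM stock) to start; A480 q20 s × 4 min; Activity was normalised to no-enzyme and no-compound control wells.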
HCMV inh = inhibitors of human cytomegalovirus. HFF cells, HCMV-luciferase reporter, 72 h; active compounds read low. activity change, negative = inhibition, % at 57.5 µM. 410,000 tested, 4.5% active. AID 1259415; in the data active = activity change below about -60%; inconclusive = no clear call, values can overlap the other calls; inactive = above about -39%
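Screen run at 2 compound doses on HFFs infected with reporter HCMV, MOI 1 PFU/cell. Luciferase activity from cell lysates at 72 h post infection gave inhibition relative to buffer-only and Salinomycin wells.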
HCV inh = HCV inhibition; Huh7.5.1 HCVcc-Cre infection, luciferase reporter, 44 h; Potency, µM (doses to about 41.8 µM), most hits filed as inhibitors; 340,000 tested, 3.4% active
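1,000 cells/well; 4 h culture; + compound; + HCVcc-Cre (~0.5 moi); 44 h; luciferase substrate, RT 15 min; read 15 sec.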
FMDV antiviral = blocks foot and mouth disease virus; FMDV antiviral cell-based qHTS; Potency, µM (titrated, usually from 57.9 µM), most hits filed as inhibitors; 410,000 tested, 1.2% active; AID 1159524; calls by dose curve; tested in HEK293T cells; also: read-out not given here; nearly all actives have a fitted effect of over 45% in size
AmpC detergent = inhibitors of E. coli AmpC beta-lactamase with detergent. 370,000 tested, 0.041% active. AID 485294. AmpC hydrolysis of nitrocefin, absorbance 480 nm, 0.01% Triton. Potency, µM (titrated, usually from 114 µM), actives largely listed as inhibitors; also: nearly all actives have a fitted effect of over 25% in size
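20 mM phosphate pH 7.0 + 0.01% (detergent screen) or 0.0001% Triton X-100; 5.3 nM AmpC reagent; cpd preinc 15 min RT; nitrocefin (800 uM stock) to start; A480 q20 s × 4 min; Activity was normalised to no-enzyme and no-compound control wells.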
Large screens that a line does not name were inactive. Unless noted, calls follow the shape of the dose curve; as a rule, active = well fitted curve in the direction sought with a large enough effect; inconclusive = small, poorly fitted or top-dose-only effect, or another doubt; inactive = no such curve, though single readings can be large; an effect the other way counts as inactive or inconclusive.

CC(=O)Nc1ccc(/C=C/C(=O)c2ccc3c(c2)OCCO3)cc1	AmpC detergent inconclusive
Fc1cccc(NC(=S)NC2CCCCCCC2)c1	AmpC no deterg 13µM
COc1cc(-c2noc(-c3cc(C(C)C)[nH]n3)n2)cc(OC)c1OC	none (no result: AmpC no deterg, HCV inh)
CCc1c(C)nc2ccc(Br)cc2c1SCCC#N	HCMV inh -83.5, HCV inh inconclusive, FMDV antiviral inconclusive, AmpC detergent inconclusive
CCn1cc(C(=O)NCCc2ccccc2)c(=O)c2cc(F)c(N3CCN(C)CC3)cc21	HCV inh 10µM
COc1cccc(CN2CCOc3ccc(C(O)c4cccnc4)cc3C2)c1 (stereo not drawn)	none (no result: AmpC no deterg, HCMV inh, HCV inh, AmpC detergent)
N#C/C(=C\c1ccc(Sc2nc3ccccc3[nH]2)o1)c1ccccc1	HCMV inh -96.0, HCV inh 10µM, FMDV antiviral inconclusive, AmpC detergent inconclusive
CCCOC(=O)c1ccc(NC(=O)c2cc(OC)c(OC)c(OC)c2Br)cc1	HCV inh 7.08µM, AmpC detergent inconclusive
COc1ccccc1Cc1c(-c2ccccc2)nc2ccc(C)cn12	none (no result: AmpC no deterg, HCV inh, FMDV antiviral, AmpC detergent)
CCn1c(SCC(N)=O)nc2cc(S(=O)(=O)N3CCOCC3)ccc21	none
CC1CCN(C(=O)CSc2nnc(NC(=O)Nc3ccccc3)s2)CC1	none (no result: AmpC no deterg, HCV inh)
CC(=O)OC1(C)CC(C)C(=O)C(C(O)CC2CC(=O)NC(=O)C2)C1 (stereo not drawn)	HCMV inh -105.2, HCV inh 0.501µM, FMDV antiviral inconclusive (no result: AmpC no deterg, AmpC detergent)
O=C(NCC1(N2CCOCC2)CCCC1)c1cnn(-c2nccc(-c3ccco3)n2)c1C1CC1	none (no result: AmpC no deterg, HCMV inh, HCV inh, AmpC detergent)
Cc1ccc(NC(=O)Cn2nc(Cc3ccncc3)c3ccccc3c2=O)c(Cl)c1	HCMV inh -97 (no result: AmpC no deterg, HCV inh)
COc1cc(NS(=O)(=O)c2ccc(N/C=C(\C#N)c3nc4cc(Cl)ccc4o3)cc2)nc(OC)n1	HCMV inh -86, FMDV antiviral inconclusive
COc1cc(OC)c2c(-c3cccc(-c4ccc(CO)cc4)c3)cc(=O)oc2c1	HCV inh inconclusive, FMDV antiviral inconclusive (no result: HCMV inh, AmpC detergent)
CCc1nc(SCC(=O)N2CCN(c3ccccc3)CC2)c2oc3ccccc3c2n1	HCV inh 10µM, FMDV antiviral inconclusive
COc1ccccc1-n1c(=S)[nH]c2c(sc(=S)n2-c2ccccc2C)c1=O	AmpC detergent inconclusive
CC1(c2nc3ccccc3[nH]2)c2ccccc2C(=O)N1Cc1ccccc1 (stereo not drawn)	none (no result: AmpC no deterg, HCV inh, AmpC detergent)
CCN(CC(O)CON=C1c2ccccc2-c2ccccc21)S(=O)(=O)c1ccc(Cl)cc1 (stereo not drawn)	HCV inh 10µM, AmpC detergent inconclusive
CC(C)Cc1nc(N2CCN(C(=O)c3ccco3)CC2)c(C#N)c2c1CCCC2	HCV inh 10µM, FMDV antiviral inconclusive
Cc1cnc(C(=O)Nc2c(-c3ccccc3)[nH][nH]c2=O)cn1	none (no result: AmpC no deterg, HCV inh, AmpC detergent)
COc1ccc(NC(=O)C2Cc3c(-c4ccc(Cl)cc4)ccnc3O2)cn1 (stereo not drawn)	HCMV inh -81.9, FMDV antiviral inconclusive (no result: AmpC no deterg, HCV inh, AmpC detergent)
O=C(Nc1ccn(-c2ccccc2)n1)c1ccc(Cl)cc1	HCV inh 7.08µM
Cc1ccc(C(=O)N/N=C/c2cc(C)n(-c3ccc(Br)cc3)c2C)cc1[N+](=O)[O-]	HCV inh 20µM
Cc1ccc(-c2nnn(CC(=O)Nc3ccc(S(=O)(=O)N4CCC(C)CC4)cc3)n2)cc1	HCMV inh -75, HCV inh inconclusive, AmpC detergent inconclusive
CCCn1c2ccccc2c2cnn(CC(=O)N3CCCC(C)C3)c(=O)c21 (stereo not drawn)	HCMV inh -62 (no result: AmpC no deterg, HCV inh)
CCCc1cc(=O)oc2cc(C)cc(OCC(=O)NCCN3CCOCC3)c12	none
CC(C)NC(=O)N(C)C[C@H]1Oc2ccc(NC(=O)C3CCCCC3)cc2C(=O)N([C@H](C)CO)C[C@@H]1C	none (no result: AmpC detergent)
C/C(=N\NC(=O)CNC(=O)C(c1ccccc1)c1ccccc1)c1ccc(C(C)(C)C)cc1	HCMV inh -76, AmpC detergent inconclusive
O=C(Nc1ccc(S(=O)(=O)NC2=NCCCCC2)cc1)c1ccc(C(F)(F)F)cc1	HCMV inh -67, HCV inh inconclusive, FMDV antiviral inconclusive
COc1ccc(O)c(/C=N/Nc2nc(C)cc(-c3ccccc3)n2)c1	HCV inh 3.98µM (no result: AmpC no deterg, AmpC detergent)
